# Data as given in ChEMBL document CHEMBL3433997, “St. Jude Leishmania screening dataset” (2016).
# “And” between values parts separate entries of the source, which are not always exact repeats. Identical values can stand only once.
# What was measured:
# Assay type in all cases: functional
# [1] = target: Solute carrier family 2, facilitated glucose transporter member 1 (Homo sapiens) (UniProt P11166); experiment: ST_JUDE_LEISH: Cytotoxicity at 2uM final concentration against transgenic Leishmania Mexicana promastigotes LmGLUT1 that are glucose transport deficient and complemented with the human glucose transporter GLUT1. Activity is measured by DNA content using SYBR green in vitro
# [2] = target: Hexose transporter 1 (Plasmodium falciparum) (UniProt O97467); experiment: ST_JUDE_LEISH: Cytotoxicity at 2uM final concentration against transgenic Leishmania Mexicana promastigotes LmPfHT that are glucose transport deficient and complemented with the Plasmodium falciparum hexose transporter. Activity is measured by DNA content using SYBR green in vitro
# [3] = target: Glucose transporter (Leishmania mexicana) (UniProt O61059); experiment: ST_JUDE_LEISH: Cytotoxicity at 2uM final concentration against transgenic Leishmania Mexicana promastigotes LmGT2 that are glucose transport deficient and complemented with the L. Mexicana glucose transporter 2. Activity is measured by DNA content using SYBR green in vitro
# Sequence of Solute carrier family 2, facilitated glucose transporter member 1 (Homo sapiens) (P11166 whole entry): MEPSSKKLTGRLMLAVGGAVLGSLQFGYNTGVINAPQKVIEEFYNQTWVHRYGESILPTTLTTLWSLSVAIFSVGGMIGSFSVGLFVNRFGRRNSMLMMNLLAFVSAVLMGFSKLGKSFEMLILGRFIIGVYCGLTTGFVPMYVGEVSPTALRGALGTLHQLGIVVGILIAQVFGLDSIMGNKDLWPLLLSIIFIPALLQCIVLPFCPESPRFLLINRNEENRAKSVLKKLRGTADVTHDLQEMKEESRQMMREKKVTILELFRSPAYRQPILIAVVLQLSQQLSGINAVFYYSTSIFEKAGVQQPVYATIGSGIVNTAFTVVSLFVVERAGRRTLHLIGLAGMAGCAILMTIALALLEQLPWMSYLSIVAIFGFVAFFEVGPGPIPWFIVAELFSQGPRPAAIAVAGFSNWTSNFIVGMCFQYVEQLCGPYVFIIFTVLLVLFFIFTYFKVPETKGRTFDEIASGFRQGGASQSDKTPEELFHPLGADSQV
structure (smiles),measurement,setting,value
O=C(Cc1cc(=O)oc2cc(O)ccc12)N1CCC(CN2CCC(c3c[nH]c4ccccc34)CC2)CC1,inhibition,[1],4.12%
same,inhibition,[2],5.46%
same,inhibition,[3],5%
O=C(/C=C/c1ccc(Cl)c(Cl)c1)NCCCCCN1C2CCC1CC(c1c[nH]c3ccccc13)C2 (stereo unspecified),inhibition,[1],0.42%
same,inhibition,[2],1.9%
same,inhibition,[3],2.33%
CN1CCC(N(C)c2nccc(N3CCN(Cc4cncn4Cc4ccccc4)CC3)n2)CC1,inhibition,[1],12.8%
same,inhibition,[2],12.8%
same,inhibition,[3],10.8%
COc1c(F)cc(CC(C)NCC(O)c2cccc(Cl)c2)cc1F (stereo unspecified),inhibition,[1],-0.28%
same,inhibition,[2],-0.81%
same,inhibition,[3],-3.56%
O=C(/C=C/c1ccc(Cl)c(Cl)c1)NCCC1CCC(N2CCC(c3c[nH]c4ccccc34)CC2)CC1 (stereo unspecified),inhibition,[1],6.03%
same,inhibition,[2],7.76%
same,inhibition,[3],4.25%
CC(Cc1ccc(C(C)(C)C)cc1)NCC(O)c1ccccc1 (stereo unspecified),inhibition,[1],2.91%
same,inhibition,[2],-0.46%
same,inhibition,[3],0.43%
CN(C)CCCn1cc(C(=O)OC2CC3CCC(C2)N3C)c2cc(-c3ccccc3)ccc21 (stereo unspecified),inhibition,[1],12.9%
same,inhibition,[2],6.68%
same,inhibition,[3],9.57%
S=C(NCCc1ccc(Cl)cc1)N1CCC(CN2CCC(c3c[nH]c4ccccc34)CC2)CC1,inhibition,[1],3.04%
same,inhibition,[2],1.73%
same,inhibition,[3],1.67%
CC[C@H]1CN2CC[C@@H]1C[C@H]2[C@H](O)c1cc(N2CCC(O)(c3ccccc3)CC2)nc2ccc(OC)cc12,inhibition,[1],5.33%
same,inhibition,[2],4.26%
same,inhibition,[3],1.87%
O=C(NC1CCN(CC2(c3ccc(Cl)cc3)CCC2)CC1)c1cscn1,inhibition,[1],1.16%
same,inhibition,[2],-2.56%
same,inhibition,[3],0.83%
O=P(O)(O)Oc1c(Br)cc(Br)cc1-c1cc(Br)cc(Br)c1O,inhibition,[1],0.02%
same,inhibition,[2],1.27%
same,inhibition,[3],0.55%
COc1ccccc1CNCC(O)c1cc(C(F)(F)F)ccc1C(F)(F)F (stereo unspecified),inhibition,[1],0.84%
same,inhibition,[2],0.58%
same,inhibition,[3],1.6%
COC(=O)/C=C/C(=O)N[C@@H]1CC[C@@]2(O)[C@H]3Cc4ccc(O)c5c4[C@@]2(CCN3CC2CC2)[C@H]1O5,inhibition,[1],4.79%
same,inhibition,[2],5.03%
same,inhibition,[3],6.57%
COC(=O)c1ccc(CC(C)NCC(O)c2cccc3ccccc23)cc1 (stereo unspecified),inhibition,[1],4.9%
same,inhibition,[2],3.26%
same,inhibition,[3],2.22%
O=C(/C=C/c1ccc(Cl)c(Cl)c1)N1CCC2CC(N3CCC(c4c[nH]c5ccccc45)CC3)CCC2C1 (stereo unspecified),inhibition,[1],3.41%
same,inhibition,[2],-0.87%
same,inhibition,[3],0.24%
Cn1nc(-c2ccc(S(=O)(=O)NC3CCC(CN4CCC(c5c[nH]c6ccccc56)CC4)CC3)s2)cc1C(F)(F)F (stereo unspecified),inhibition,[1],5.26% and 1.76%
same,inhibition,[2],4.54% and 4.39%
same,inhibition,[3],1.24% and 0.16%
COc1ccc(F)cc1-c1csc(N(c2ccc(F)cc2)C2CCNCC2)n1,inhibition,[1],1.56%
same,inhibition,[2],0.21%
same,inhibition,[3],0.05%
O=C(/C=C/c1ccc(Cl)c(Cl)c1)Nc1cccc(CN2CCC(c3c[nH]c4ccc(O)cc34)CC2)c1,inhibition,[1],0.9%
same,inhibition,[2],1.55%
same,inhibition,[3],-0.7%
O=C(/C=C/c1ccc(Cl)c(Cl)c1)N1CCC(CN2CCC(c3c[nH]c4ccc(NS(=O)(=O)c5cccs5)cc34)CC2)CC1,inhibition,[1],6.53%
same,inhibition,[2],5.86%
same,inhibition,[3],5.21%
NCC(=O)c1cc2c(cc1N)OCCO2,inhibition,[1],8.91%
same,inhibition,[2],9.43%
same,inhibition,[3],3.9%
NCc1cccc(-c2cccc(CN(C(=O)Nc3ccccc3)C3CCN(Cc4ccccc4)CC3)c2)c1,inhibition,[1],7.36%
same,inhibition,[2],6.75%
same,inhibition,[3],6.25%
COc1coc(C(=O)NC2CCN(CC3(c4ccc(Cl)cc4)CCC3)CC2)c1OC,inhibition,[1],4.7%
same,inhibition,[2],4.52%
same,inhibition,[3],2.81%
COc1cc(NCCCNC(=O)c2cn(Cc3ccccc3)c3ccccc23)nc2ccccc12,inhibition,[1],-0.26%
same,inhibition,[2],-0.48%
same,inhibition,[3],-1.02%
CC(C)/C(=C(/F)CN1C(=O)C(NC(=O)c2cc3ccccc3[nH]2)C(=O)N(c2ccccc2)c2ccccc21)c1ccccc1 (stereo unspecified),inhibition,[1],-0.35%
same,inhibition,[2],-0.22%
same,inhibition,[3],-1.01%
CC[C@H]1CN2CC[C@@H]1C[C@H]2[C@H](O)c1cc(-c2ccc(Cl)c(Cl)c2)nc2ccc(O)cc12,inhibition,[1],-0.36%
same,inhibition,[2],-1.15%
same,inhibition,[3],-0.47%
Oc1ccc(CN2CCN(CCOC(c3ccccc3)c3ccc(Cl)cc3)CC2)cc1Cl (stereo unspecified),inhibition,[1],5.8%
same,inhibition,[2],1.85%
same,inhibition,[3],-3.12%
CCCC(=O)c1c(O)c2ccccc2oc1=O,inhibition,[1],6.46%
same,inhibition,[2],7.19%
same,inhibition,[3],5.83%
COc1ccc(CC(C)NCC(O)c2ccc(Cl)c(Cl)c2)cc1 (stereo unspecified),inhibition,[1],0.41%
same,inhibition,[2],-0.07%
same,inhibition,[3],-2.6%
Cc1[nH]c2ccc(O)cc2c1C1CCN(CC2CCC(NC(=O)/C=C/c3c(Cl)cccc3Cl)CC2)CC1 (stereo unspecified),inhibition,[1],1.67%
same,inhibition,[2],0.48%
same,inhibition,[3],3.62%
CC(Cc1ccc(SCCSc2ccccc2)cc1)NCC(O)c1cccc(Cl)c1 (stereo unspecified),inhibition,[1],0.69%
same,inhibition,[2],-0.5%
same,inhibition,[3],1.16%
CCCc1ccc2c(c1O)CCC(N(CCC)CCC)C2 (stereo unspecified),inhibition,[1],2.32%
same,inhibition,[2],2.51%
same,inhibition,[3],2.48%
O=C(/C=C/c1ccc(Cl)c(Cl)c1)NCC1CCCC(CN2CCC(c3c[nH]c4ccccc34)CC2)C1 (stereo unspecified),inhibition,[1],2.54%
same,inhibition,[2],3.43%
same,inhibition,[3],0.26%
